About 7,900 targets were measured; listed, in parts, are those with a hit and a random draw of the rest. About 0.6% of all pairs of compound and target were hits.
Columns and labels:
Assay in all cases: log2 fold change, soluble protein after heating vs DMSO (PISA); higher = thermal stabilisation; K562 cells, 10 uM, 30 min; active = over 0.2 and 3.5 SD of the protein, either way, in both replicates (recomputed)
[1] = compound: C1COCCN1CCN2C3=CC=CC=C3N=C2NC(=O)C4=CC(=CC=C4)[N+](=O)[O-] [IRAK-1-4 Inhibitor I]
Procedure, shortened: (§1)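 Soluble protein was defined as the supernatant after 21,000xg for 90 min. It came from K562 cells at 2×10^6 cells/mL given 10 μM compound for 30 min, heated in aliquots for 3 min across 48°C-58°C, pooled, and extracted in PBS with 0.5% NP-40 at 4°C, and was quantified by TMTpro 16plex LC-MS/MS with equalised channel sums. Thermal stability against control samples, from duplicates, is reported as log2 fold change.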

[2] = compound: C=CC(=O)N1CCC[C@@H](n2nc(-c3ccc(Oc4ccccc4)cc3)c3c(N)ncnc32)C1 [ibrutinib]
Procedure, shortened: as §1

[3] = compound: CC(C)(O)CC(=O)NCCn1ccc2ncnc(Nc3ccc(Oc4cccc(C(F)(F)F)c4)c(Cl)c3)c21
Procedure, shortened: as §1

[4] = compound: CC(C)N(C[C@H]1O[C@@H](n2cnc3c(N)ncnc32)[C@H](O)[C@@H]1O)[C@H]1C[C@@H](CCc2nc3cc(C(C)(C)C)ccc3[nH]2)C1 [pinometostat]
Procedure, shortened: as §1

[5] = compound: CC1=C(C2=C(C=C1)C(=O)C3=CC=CC=C3N2CCCN)C
Procedure, shortened: as §1

[6] = compound: CC(C)(C)Cn1c(N)nc2ccc(-c3[nH]c(C(C)(C)C)nc3-c3ccc(F)cc3)nc21 [ralimetinib]
Procedure, shortened: as §1

[7] = compound: CC(C)C1=C2N=C(C=C(N2N=C1)NCC3=CC=CC=C3)NCCCCCCN
Procedure, shortened: as §1

[8] = compound: CC(C)C[C@@H](C=O)NC(=O)[C@H](CC(C)C)NC(=O)[C@H](CC(C)C)NC(=O)OCc1ccccc1
Procedure, shortened: as §1

[9] = compound: CC(=O)c1cnc2ccc(-c3cc(Cl)c(O)c(Cl)c3)nc2c1N[C@H]1CC[C@H](CN(C)C)CC1
Procedure, shortened: as §1

[10] = compound: CC1=C(C(CC(=O)N1)C2=CC=C(C=C2)C(F)(F)F)C(=O)NC3=C(C=C4C(=C3)C=NN4)F
Procedure, shortened: as §1

Measured: log2 fold change

PSMC3 (UniProt E9PLG2)
inactive: [1] -0.064 | [2] -0.051 | [3] 0.167 | [4] -0.1 | [5] -0.155

PHRF1 (UniProt Q9P1Y6)
Chain of UniProt Q9P1Y6 (Q9P1Y6 whole entry, looked up): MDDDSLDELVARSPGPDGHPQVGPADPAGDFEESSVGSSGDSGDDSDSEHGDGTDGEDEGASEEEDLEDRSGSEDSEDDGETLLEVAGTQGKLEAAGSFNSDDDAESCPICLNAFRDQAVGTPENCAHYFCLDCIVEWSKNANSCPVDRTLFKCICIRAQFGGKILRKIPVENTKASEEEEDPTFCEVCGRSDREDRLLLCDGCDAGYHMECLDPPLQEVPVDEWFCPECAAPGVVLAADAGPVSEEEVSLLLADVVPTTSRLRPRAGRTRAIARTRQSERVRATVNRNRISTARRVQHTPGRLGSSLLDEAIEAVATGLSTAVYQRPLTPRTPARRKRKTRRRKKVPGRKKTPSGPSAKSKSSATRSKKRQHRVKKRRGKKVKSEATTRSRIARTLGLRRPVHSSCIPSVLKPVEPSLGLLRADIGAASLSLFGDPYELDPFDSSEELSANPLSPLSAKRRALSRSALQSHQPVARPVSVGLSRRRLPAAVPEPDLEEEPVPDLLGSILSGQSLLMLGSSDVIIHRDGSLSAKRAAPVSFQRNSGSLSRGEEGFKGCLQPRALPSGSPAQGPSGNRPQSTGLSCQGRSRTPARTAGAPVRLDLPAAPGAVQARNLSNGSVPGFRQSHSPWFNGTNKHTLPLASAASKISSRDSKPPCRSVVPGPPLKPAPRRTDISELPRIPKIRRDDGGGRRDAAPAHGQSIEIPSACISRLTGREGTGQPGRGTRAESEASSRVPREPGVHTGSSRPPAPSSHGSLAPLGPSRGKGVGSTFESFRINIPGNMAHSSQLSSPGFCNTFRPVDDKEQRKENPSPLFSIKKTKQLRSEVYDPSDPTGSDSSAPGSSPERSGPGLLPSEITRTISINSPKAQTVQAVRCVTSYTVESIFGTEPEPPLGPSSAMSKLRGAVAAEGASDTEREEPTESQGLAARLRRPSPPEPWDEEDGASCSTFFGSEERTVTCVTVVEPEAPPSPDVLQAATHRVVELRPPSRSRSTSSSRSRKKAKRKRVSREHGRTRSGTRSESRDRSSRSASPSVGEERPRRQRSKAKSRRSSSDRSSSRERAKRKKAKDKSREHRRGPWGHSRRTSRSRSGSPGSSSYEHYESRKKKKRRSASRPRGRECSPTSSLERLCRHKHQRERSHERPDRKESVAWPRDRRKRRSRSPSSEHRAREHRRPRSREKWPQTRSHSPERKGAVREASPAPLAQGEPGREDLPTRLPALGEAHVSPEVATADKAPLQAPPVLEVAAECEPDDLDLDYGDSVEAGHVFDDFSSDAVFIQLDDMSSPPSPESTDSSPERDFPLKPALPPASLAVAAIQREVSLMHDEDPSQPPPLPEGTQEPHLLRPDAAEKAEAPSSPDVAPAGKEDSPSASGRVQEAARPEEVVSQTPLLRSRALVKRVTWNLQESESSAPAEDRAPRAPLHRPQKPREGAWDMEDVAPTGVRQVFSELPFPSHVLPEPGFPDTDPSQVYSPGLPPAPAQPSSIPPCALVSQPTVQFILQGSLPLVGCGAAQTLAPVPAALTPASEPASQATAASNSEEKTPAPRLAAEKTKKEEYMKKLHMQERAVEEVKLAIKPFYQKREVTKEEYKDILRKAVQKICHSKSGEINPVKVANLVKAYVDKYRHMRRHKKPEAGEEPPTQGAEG
inactive: [6] -0.144 | [8] 0.119
active: [7] 0.718

PRR14L (UniProt Q5THK1)
inactive: [9] -0.104 | [10] 0.015 | [5] 0.008

PARP16 isoform 3 (UniProt Q8N5Y8)
Chain of UniProt Q8N5Y8 (Q8N5Y8 whole entry, looked up): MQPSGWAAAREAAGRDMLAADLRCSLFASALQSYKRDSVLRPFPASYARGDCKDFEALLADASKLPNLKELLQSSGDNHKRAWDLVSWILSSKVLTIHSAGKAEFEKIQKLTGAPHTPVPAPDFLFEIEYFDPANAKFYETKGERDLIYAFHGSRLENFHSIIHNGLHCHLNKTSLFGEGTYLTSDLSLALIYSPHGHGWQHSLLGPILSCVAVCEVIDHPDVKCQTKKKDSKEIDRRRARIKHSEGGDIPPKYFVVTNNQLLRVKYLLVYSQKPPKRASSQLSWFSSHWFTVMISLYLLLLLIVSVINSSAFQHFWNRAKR
inactive: [1] -0.036 | [2] -0.13 | [9] -0.003 | [3] 0.032 | [7] -0.012 | [4] -0.097 | [10] -0.009 | [5] -0.027

PKM (UniProt P14618)
inactive: [1] 0.012 | [9] -0.011 | [6] -0.018 | [3] -0.02 | [7] 0.079 | [8] -0.013 | [4] -0.033 | [10] 0.021 | [5] 0.036

PSMD8 (UniProt K7ERW6)
inactive: [1] 0.018 | [4] 0.001 | [5] 0.037

PCBP2 (UniProt F8VZX2)
inactive: [1] -0.177 | [2] 0.212 | [6] -0.004 | [7] -0.127 | [8] 0.138 | [4] 0.136 | [10] 0.128

PUM1 (UniProt Q14671)
Chain of UniProt Q14671 (Q14671 whole entry, looked up): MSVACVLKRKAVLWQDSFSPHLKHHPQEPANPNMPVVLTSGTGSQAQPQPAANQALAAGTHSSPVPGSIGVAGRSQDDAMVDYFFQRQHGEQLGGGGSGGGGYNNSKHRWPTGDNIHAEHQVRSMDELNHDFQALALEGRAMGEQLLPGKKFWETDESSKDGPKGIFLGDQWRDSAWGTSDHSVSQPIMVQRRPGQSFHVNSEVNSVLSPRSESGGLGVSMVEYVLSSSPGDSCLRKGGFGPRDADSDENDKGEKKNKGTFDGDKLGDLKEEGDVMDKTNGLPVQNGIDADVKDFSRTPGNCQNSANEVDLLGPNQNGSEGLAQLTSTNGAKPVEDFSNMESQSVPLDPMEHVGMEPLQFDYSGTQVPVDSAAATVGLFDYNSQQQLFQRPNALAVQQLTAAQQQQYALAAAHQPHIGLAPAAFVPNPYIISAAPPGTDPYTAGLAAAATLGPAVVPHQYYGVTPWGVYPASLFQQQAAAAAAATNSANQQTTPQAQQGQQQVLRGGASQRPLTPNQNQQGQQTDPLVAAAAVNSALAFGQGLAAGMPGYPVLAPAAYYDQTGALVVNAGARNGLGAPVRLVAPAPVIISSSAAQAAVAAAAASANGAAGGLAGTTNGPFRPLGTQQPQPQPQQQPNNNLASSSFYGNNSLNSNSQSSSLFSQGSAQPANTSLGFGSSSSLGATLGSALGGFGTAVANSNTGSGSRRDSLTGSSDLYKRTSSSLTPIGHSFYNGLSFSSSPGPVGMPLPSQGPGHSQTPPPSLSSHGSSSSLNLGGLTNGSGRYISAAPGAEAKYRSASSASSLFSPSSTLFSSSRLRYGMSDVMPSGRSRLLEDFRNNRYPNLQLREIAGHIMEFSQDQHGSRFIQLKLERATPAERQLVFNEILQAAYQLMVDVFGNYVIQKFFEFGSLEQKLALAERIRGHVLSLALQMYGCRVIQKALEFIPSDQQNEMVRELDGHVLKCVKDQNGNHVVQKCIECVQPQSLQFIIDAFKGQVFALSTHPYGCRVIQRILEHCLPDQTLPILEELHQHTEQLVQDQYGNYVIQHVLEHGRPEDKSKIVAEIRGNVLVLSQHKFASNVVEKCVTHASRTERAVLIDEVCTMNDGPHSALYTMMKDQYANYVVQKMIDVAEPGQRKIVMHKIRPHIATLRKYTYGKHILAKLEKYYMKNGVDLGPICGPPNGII
inactive: [1] 0.101 | [9] -0.038 | [7] -0.226 | [4] 0.073 | [5] 0.139

PCID2 (UniProt Q5JVF3)
inactive: [1] -0.008 | [2] -0.015 | [6] 0.007 | [3] 0.063 | [8] -0.02 | [4] 0.037 | [10] 0.035 | [5] 0.06
active: [7] -0.428

PRKCE (UniProt Q02156)
Chain of UniProt Q02156 (Q02156 whole entry, looked up): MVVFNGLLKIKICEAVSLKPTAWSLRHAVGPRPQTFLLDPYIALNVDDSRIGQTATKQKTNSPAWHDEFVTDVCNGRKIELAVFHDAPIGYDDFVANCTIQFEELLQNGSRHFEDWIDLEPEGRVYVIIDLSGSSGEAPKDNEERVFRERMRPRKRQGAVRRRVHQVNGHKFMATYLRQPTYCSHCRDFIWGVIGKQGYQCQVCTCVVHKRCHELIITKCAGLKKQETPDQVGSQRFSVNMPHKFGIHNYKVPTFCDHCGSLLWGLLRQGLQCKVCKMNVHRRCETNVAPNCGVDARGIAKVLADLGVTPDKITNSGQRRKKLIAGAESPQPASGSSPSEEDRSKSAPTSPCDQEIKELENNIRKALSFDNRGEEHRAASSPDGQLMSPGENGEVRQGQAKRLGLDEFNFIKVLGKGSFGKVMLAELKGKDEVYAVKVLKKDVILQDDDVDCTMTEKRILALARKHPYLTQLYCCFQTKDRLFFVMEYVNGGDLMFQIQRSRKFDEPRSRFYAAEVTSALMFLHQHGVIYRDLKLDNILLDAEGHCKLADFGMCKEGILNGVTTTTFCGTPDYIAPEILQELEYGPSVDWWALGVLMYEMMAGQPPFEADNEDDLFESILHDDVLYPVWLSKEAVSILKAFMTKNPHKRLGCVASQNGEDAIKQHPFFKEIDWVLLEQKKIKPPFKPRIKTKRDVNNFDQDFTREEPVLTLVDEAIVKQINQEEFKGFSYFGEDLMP
inactive: [1] -0.02 | [2] -0.013 | [3] -0.026 | [7] -0.153 | [4] -0.051 | [10] -0.059 | [5] -0.009
active: [9] -0.468

PPP2R5B (UniProt Q15173)
inactive: [2] -0.083 | [9] 0.165 | [7] 0.092 | [10] 0.037

PRKD2 (UniProt M0R346)
inactive: [2] -0.096 | [3] -0.273

PSMA3 (UniProt G3V4X5)
active: [8] 0.733
inactive: [1] -0.451 | [2] -0.065 | [6] -0.114 | [4] -0.001

PTEN isoform 2 (UniProt P60484)
Chain of UniProt P60484 (P60484 whole entry, looked up): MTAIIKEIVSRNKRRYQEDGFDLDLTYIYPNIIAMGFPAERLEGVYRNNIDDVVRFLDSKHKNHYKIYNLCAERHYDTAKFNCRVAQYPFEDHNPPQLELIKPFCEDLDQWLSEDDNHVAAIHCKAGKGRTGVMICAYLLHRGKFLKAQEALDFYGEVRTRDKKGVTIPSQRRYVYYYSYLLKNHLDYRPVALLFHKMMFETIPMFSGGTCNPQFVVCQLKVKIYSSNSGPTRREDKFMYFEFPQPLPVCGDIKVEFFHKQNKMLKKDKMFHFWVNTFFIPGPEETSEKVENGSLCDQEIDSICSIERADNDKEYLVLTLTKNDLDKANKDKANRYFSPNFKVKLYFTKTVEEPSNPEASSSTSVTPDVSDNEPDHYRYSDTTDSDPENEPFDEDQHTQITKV
inactive: [1] -0.227 | [6] 0.062 | [8] 0.083 | [4] -0.006
active: [7] -0.629

PPP1R12C (UniProt Q9BZL4)
Chain of UniProt Q9BZL4 (Q9BZL4 whole entry, looked up): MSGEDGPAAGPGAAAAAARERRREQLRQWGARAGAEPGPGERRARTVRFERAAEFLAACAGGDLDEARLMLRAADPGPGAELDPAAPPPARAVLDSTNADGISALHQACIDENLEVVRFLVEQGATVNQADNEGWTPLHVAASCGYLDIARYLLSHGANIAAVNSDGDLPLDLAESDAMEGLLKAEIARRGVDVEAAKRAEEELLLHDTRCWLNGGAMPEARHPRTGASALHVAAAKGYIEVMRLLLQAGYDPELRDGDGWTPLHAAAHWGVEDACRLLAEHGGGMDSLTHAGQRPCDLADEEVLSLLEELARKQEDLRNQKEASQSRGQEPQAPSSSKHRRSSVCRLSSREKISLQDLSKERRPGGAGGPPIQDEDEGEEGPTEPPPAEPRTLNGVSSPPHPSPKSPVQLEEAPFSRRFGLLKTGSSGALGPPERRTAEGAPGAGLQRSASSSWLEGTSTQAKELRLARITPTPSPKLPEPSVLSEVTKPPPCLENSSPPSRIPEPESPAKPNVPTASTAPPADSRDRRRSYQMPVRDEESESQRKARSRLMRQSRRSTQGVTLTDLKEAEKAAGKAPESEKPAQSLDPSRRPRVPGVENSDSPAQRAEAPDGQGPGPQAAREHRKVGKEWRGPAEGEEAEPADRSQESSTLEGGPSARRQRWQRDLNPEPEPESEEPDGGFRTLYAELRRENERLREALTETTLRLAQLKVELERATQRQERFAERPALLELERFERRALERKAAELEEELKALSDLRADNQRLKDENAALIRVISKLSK
inactive: [2] -0.024 | [6] -0.028 | [3] 0.045 | [7] -0.126 | [8] -0.041 | [10] -0.291 | [5] -0.157

POGZ (UniProt Q7Z3K3)
inactive: [1] -0.133 | [9] -0.183 | [6] 0.083 | [3] -0.035 | [7] 0.066 | [8] 0.038 | [4] -0.05
active: [5] -0.826

— the supplement of paper PMC10849652
